# Assay results: PubChem BioAssay AID2314 (National Center for Advancing Translational Sciences (NCATS), 2010)
# In all, about 300,000 compounds went through this assay and about 37,000 (12%) were called active. No stated cut-off is given here; in the data, active means max response mostly above about 13% (no sharp cut-off); inactive means mostly below about 14%. The entries come from a sample that favours actives as a whole.
# Assay: Cycloheximide Counterscreen for Small Molecule Inhibitors of Shiga Toxin; further: read at 38.3 µM for the half of the compounds with a filed dose; 0% is about no effect
# Settings: cell reporter, cycloheximide protein synthesis inhibition counterscreen; hits give high values
row,Compound,max response
1,COc1ccc(NC(=O)c2ccc(C#CC(C)(C)O)cc2)cc1,29.4% (active)
2,Cc1ccc(C(NC(=O)N2CCCC2)C(Cl)(Cl)Cl)cc1F (stereo not given),10.7% (inactive)
3,O=C(NCCc1c[nH]c2ccccc12)c1cccc(Br)c1,27.9% (active)
4,CCc1ccc(-c2nc(SCC(=O)NC3CCCC3)n[nH]2)cc1,18.2% (active)
5,CC(=O)c1cccc(OCc2cc(C(=O)NC(C)Cc3cccnc3)no2)c1 (stereo not given),23% (active)
6,CCOc1ccc(N(CC(=O)Nc2ccccc2F)S(=O)(=O)c2c(C)[nH]c(=O)[nH]c2=O)cc1,9.46% (inactive)
7,CCCNC(=O)c1ccc(N2CCC3(CC2)CC(c2ccc(Cl)cc2)=NO3)c([N+](=O)[O-])c1,-0.889% (inactive)
8,Cn1c(SCC(=O)N/N=C/c2ccc(O)c(O)c2)nc2ccccc21,-3.26% (inactive)
9,CC(C)NC(=O)C(=O)N/N=C/c1ccco1,6.82% (inactive)
10,O=C(N/N=C/c1ccc(O)cc1)/C(=C/c1ccc([N+](=O)[O-])cc1)NC(=O)c1ccccc1,5.92% (inactive)
11,Cc1cccc(N2C(=O)NC(=O)/C(=C\c3cnn(-c4ccccc4)c3)C2=O)c1,25.1% (active)
12,CC1(C)Cc2ccccc2/C(=C/C(=O)c2ccccc2)N1,4.21% (inactive)
13,COc1ccc(-c2nnc(SC(=O)N3c4ccccc4Sc4ccccc43)o2)cc1,9.5% (inactive)
14,COc1ccc(N(CC(=O)Nc2cc(OC)ccc2OC)S(=O)(=O)c2c(C)noc2C)cc1,-6.58% (inactive)
15,COc1ccc(OC)c2[nH]c(=O)c(CCNC(=O)C(=O)c3c[nH]c4ccccc34)cc12,-1.63% (inactive)
16,CCOC(=O)C1CCN(C(=O)Cn2nc(C)c3c(C)n(-c4ccccc4)nc3c2=O)CC1,-0.326% (inactive)
17,Cc1ccc(C(=O)NC2CCN(C(=O)Nc3ccc(F)cc3)CC2)cc1,-5.94% (inactive)
18,Cc1ccc2nc(N(CCN(C)C)C(=O)C3=COCCO3)sc2c1,30.5% (active)
19,O=C(Oc1cccc(O)c1)C1CCCCC1,1.32% (inactive)
20,CCOCCCNC(=O)C(NC(=O)CNC(=O)c1ccccc1)c1ccc(OC)cc1 (stereo not given),-3.78% (inactive)
21,O=C(CCl)Nc1ccc(Sc2ccc(NC(=O)CCl)cc2)cc1,24.3% (active)
22,CCc1ccc(NC(=O)N[C@H](C(=O)O)C(C)CC)cc1 (stereo not given in full),9.38% (inactive)
23,CC(=O)c1ccc(S(=O)(=O)N2CCN(C(=O)/C=C/c3ccc4ccccc4n3)CC2)cc1,-1.24% (inactive)
24,NS(=O)(=O)c1ccc(-c2ccc(/C=C3\SC(=O)NC3=O)o2)cc1,-2.44% (inactive)

row,Compound,max response
1,COc1ccc(CCNC(=O)c2ccc(CS(=O)(=O)c3ccc(Br)cc3)o2)cc1OC,10.1% (inactive)
2,O=C(NC1CC1)c1ccc2c(c1)NC(=O)c1ccccc1S2,0.906% (inactive)
3,O=C1N=C(N2CCOCC2)CS1,11.5% (inactive)
4,COc1cc(C2NC(=O)NC(c3ccccc3)=C2C(C)=O)c(Br)cc1OCC(N)=O (stereo not given),-1.35% (inactive)
5,COc1ccc(C)cc1NC(=O)c1ccc(-c2ccc(C(C)=O)cc2)o1,16% (inactive)
6,C=CCN(CC=C)S(=O)(=O)c1ccc(C(=O)Nc2sc3c(c2C(N)=O)CCCCC3)cc1,3.07% (inactive)
7,O=c1c2cc(-c3ccccc3)sc2nc2n1N=C(c1cccs1)CS2,57% (active)
8,Cc1ccc(S(=O)(=O)c2nc(-c3cccs3)oc2NCc2cccnc2)cc1,7.52% (inactive)
9,Clc1ccccc1CSc1nnc(-c2ccco2)c(-c2ccco2)n1,8.29% (inactive)
10,O=C(Oc1cccc(C(=S)N2CCOCC2)c1)c1cccc(Cl)c1,-0.347% (inactive)
11,COc1ccc(C(=O)NC2CCN(C(=S)NCCc3ccccc3)CC2)cc1,-2.31% (inactive)
12,Cc1ccc(NC2CCCN(C(=O)CCc3cn[nH]c3)C2)cc1C (stereo not given),2.58% (inactive)
13,O=C(NCCCN1CCN(c2ccc(F)cc2)CC1)Nc1ccc([N+](=O)[O-])cc1,5.85% (inactive)
14,COc1ccc(C2CC(c3cccs3)=NN2C(=O)CCC(=O)O)cc1OC (stereo not given),-0.943% (inactive)
15,Cc1[nH]c2ccccc2c1C(=O)CN1CC(C)CC(C)C1 (stereo not given),-1.83% (inactive)
16,C=CCN(N=Nc1cccc([N+](=O)[O-])c1)c1cccc([N+](=O)[O-])c1,-2.01% (inactive)
17,Cc1ccc(C(=O)NC(=S)Nc2ccccc2C)cc1,43.9% (active)
18,CN(Cc1cccnc1)C(=O)c1cc(COc2ccc3ncccc3c2)on1,7.18% (inactive)
19,Cc1ccc(Nc2nc(N3CCOCC3)nc(N3CCOCC3)n2)cc1Cl,-3.32% (inactive)
20,CN(C)/C=C(/C(=O)c1ccccc1Cl)S(C)(=O)=O,-0.829% (inactive)
21,COc1ccc(/C=N/S(=O)(=O)c2ccccc2)cc1OC,-3.6% (inactive)
22,Cc1ccc(OCc2nnc(SC3CCc4ccccc4C3=O)n2C)cc1 (stereo not given),4.12% (inactive)
23,COc1ccc(-c2nn(-c3ccccc3)cc2/C=C\C(=O)N2CCOCC2)cc1[N+](=O)[O-],-1.53% (inactive)
24,CC(=O)Nc1ccccc1C(=O)OCC(=O)c1cccc2ccccc12,7.37% (inactive)

row,Compound,max response
1,O=C(CS(=O)(=O)c1ccccc1)Nc1ccc(S(=O)(=O)Nc2ccccn2)cc1,-1.21% (inactive)
2,Cc1ccc2c(N)c(C(=O)c3ccccc3)sc2n1,29% (active)
3,OC(c1ccccc1)C(CN1CCOCC1)c1ccccc1 (stereo not given),6.46% (inactive)
4,CC(C)Oc1ccc(/C=N/NC(=O)c2nnn(-c3nonc3N)c2CN(C)C2CCCCC2)cc1,-0.539% (inactive)
5,CN(C(=O)c1ccccn1)c1nnc(-c2ccccn2)s1,68.8% (active)
6,S=C(Nc1cccc(Cl)c1)Nc1ccc2cn[nH]c2c1,24.8% (active)
7,O=C(O)CCC(=O)O,7.04% (inactive)
8,COc1ccc(C(=O)NC(=S)Nc2ccc(N3CCCC3)cc2)cc1OC,-0.974% (inactive)
9,CCOC(=O)c1nn(-c2cccc(C)c2)cc1C(=O)c1ccccc1,43.2% (active)
10,O=C(NN1C(=O)C2C3C=CC(C4CC34)C2C1=O)c1ccc(Cl)cc1 (stereo not given),3.35% (inactive)
11,Cc1[nH]nc(-c2ccc(OCc3cnn(-c4ccccc4)c3)cc2O)c1Oc1ccc(Cl)cc1,0.856% (inactive)
12,CCOC(=O)C1=C(c2ccccc2)NC(=O)NC1c1cc(OCC)c(O)c([N+](=O)[O-])c1 (stereo not given),-1.22% (inactive)
13,CN1CCN(c2cc3c(cc2F)c(=O)c(C(=O)O)cn3CCF)CC1,-3.38% (inactive)
14,O=C(Nc1nnc(S(=O)(=O)N2CCCCCC2)s1)c1cccc(Br)c1,-2.43% (inactive)
15,COc1ccccc1NC(=O)CSc1nnc(CNC(=O)c2ccccc2F)o1,1.71% (inactive)
16,COc1ccc(-c2noc(CSc3ccc(C)cc3)n2)cc1,10.3% (inactive)
17,COc1ccc(NC(=S)NCCNC(C)=O)cc1,0.644% (inactive)
18,O=C(NCc1cccc(C(F)(F)F)c1)c1cccc(S(=O)(=O)N2CCN(Cc3ccccc3)CC2)c1,-5.35% (inactive)
19,COc1ccc(NC(=O)CSc2nc(C)cs2)cc1,27.7% (active)
20,CC(=O)c1cc(-c2ccccc2)n(CCC(=O)NC2CCCCCC2)c1C,-2.48% (inactive)
21,COc1ccc(C(=O)NCCn2nc(C)cc2C)cc1OC1CCN(C(C)=O)CC1,1.36% (inactive)
22,Cc1ccccc1C1=NC(C(F)(F)F)(C(F)(F)F)c2c(n(-c3ccc(F)cc3)c(=O)[nH]c2=O)N1,-1.61% (inactive)
23,COc1ccccc1NC(=O)Nc1nnc(Cc2ccc(F)cc2)s1,-1.91% (inactive)
24,COC(=O)c1ccc(N2CCOCC2)c(NC(=O)c2ccc3c(c2)OCCO3)c1,0.234% (inactive)

row,Compound,max response
1,CCCOc1cccc(C(=O)Nc2ccccc2C(=O)N2CCN(C)CC2)c1,-0.829% (inactive)
2,CCOC(=O)Cc1ncccc1C(=O)Nc1ccc(OC)cc1,-1.69% (inactive)
3,CC(C)(C)NC(=O)NCc1ccco1,-1.96% (inactive)
4,CC(=O)N1CCN(c2ccccc2NC(=S)NC(=O)c2cc3ccccc3o2)CC1,-8.35% (inactive)
5,CCNc1nc(NCC)nc(N/N=C/c2ccc(O)c(OC)c2)n1,7.49% (inactive)
6,COc1ccc(Nc2ncnc3sc(-c4ccccc4)cc23)c(OC)c1,7.7% (inactive)
7,COc1ccccc1Nc1ncnc2c1oc1ccccc12,22.8% (active)
8,CCC(C)NC(=O)CCCc1ccccc1 (stereo not given),27.2% (active)
9,C/C(=N/NC(=O)c1cc(Cl)ccc1O)C12CC3CC(CC(C3)C1)C2,18.4% (inactive)
10,NS(=O)(=O)c1ccc(NC(=O)COC(=O)CCc2c[nH]c3ccccc23)cc1,-3.16% (inactive)
11,O=C(Nc1ccc(Cl)c(Cl)c1)N1CC=C(c2ccccc2)CC1,4.38% (inactive)
12,Cc1ccc(NC(=O)NC(=O)N(C2CCCCC2)S(=O)(=O)c2ccccc2)cc1,40.9% (active)
13,O=C(/C=C/c1cccs1)c1cc(Cl)ccc1OC(=O)N1CCOCC1,23.9% (active)
14,Cc1ccc(C)c(C(=O)N2CCC(n3nccc3NC(=O)C3CC3)CC2)c1,-2.23% (inactive)
15,CCOC(=O)c1c(S(=O)(=O)NCC(=O)Nc2ccc(C)cc2)c(C)n(C)c1C,-0.626% (inactive)
16,CCOc1ccc2nc(C(=O)N3CCCC(C)C3)sc2c1 (stereo not given),105% (active)
17,Cc1ccccc1NC(=O)NCc1ccco1,9.11% (inactive)
18,COc1cc(NS(=O)(=O)c2ccc(NC(=S)NC(=O)c3ccccc3)cc2)nc(OC)n1,-6% (inactive)
19,CCOC(=O)C1=C(CN2CCc3ccccc32)NC(=O)NC1c1ccc(Cl)cc1 (stereo not given),15.3% (inactive)
20,N/C(=N\OC(=O)CC1CCCCC1)c1ccccc1,40.4% (active)
21,C=CCNC(=S)NNC(=O)COc1c(Cl)cc(Cl)cc1Cl,-3.49% (inactive)
22,Cc1ccc(C2(C(F)(F)F)N=C3Sc4cc(C)cc(C)c4N3C(=O)N2)cc1 (stereo not given),18.6% (active)
23,CN1C(=O)/C(=C/c2ccc(C(=O)NC3CCCC3)cc2)Oc2ccccc21,7.07% (inactive)
